Records with an inconclusive call do not appear. Activity calls are given as the source filed them. The calls were made as follows, unless noted: active = hit-call score of the fitted dose curve at least 0.9, where 1 is the maximum; inactive = score below 0.9.
Legend:
PGR (gene 5241) [1] = molecular target: PGR (gene 5241) (UniProt P06401); test: TOX21_PR_BLA_Followup_Antagonist_ratio: Tox21 HEK293 Progesterone Receptor (PR) Antagonism Beta-lactamase Follow-Up Assay, Ratio (AID 2283934; active = hit-call score of the fitted dose curve at least 0.9, where 1 is the maximum)
Procedure, shortened: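 PR-UAS-bla HEK293T cells, 3,000/well in 2% charcoal-stripped FBS, given compound plus 1nM R5020 agonist for 16 hr at 37C. Beta-lactamase FRET substrate 2 hours, ratio cleaved/uncleaved fluorescence; viability by CellTiter-Glo in same wells.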

[2] = TOX21_PR_BLA_Followup_Agonist_viability: Viability Assessment in the Tox21 HEK293 Progesterone Receptor (PR) Agonism Beta-lactamase Follow-Up Assay (AID 2283935; active = hit-call score of the fitted dose curve at least 0.9, where 1 is the maximum;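 also: signal loss means lower viability so actives are cytotoxic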)
Procedure, shortened: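 PR-UAS-bla HEK293T cells in 2% charcoal-stripped FBS medium, plated 6 hr before compound addition, exposed 16 hr at 37C. Viability read by CellTiter-Glo ATP luminescence after 30 min at room temperature, in the same wells as the beta-lactamase readout.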

PGR (gene 5241) [3] = molecular target: PGR (gene 5241) (UniProt P06401); test: TOX21_PR_LUC_Followup_Antagonist: Tox21 HEK293 Progesterone Receptor (PR) Antagonism Luciferase Follow-Up Assay (AID 2283938; active = hit-call score of the fitted dose curve at least 0.9, where 1 is the maximum;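 also: curve fitted upward as signal gain over DMSO baseline despite antagonist label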)
Procedure, shortened: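 A follow-up to the PR bla screen using HEK293-PR-A-luc cells, multiplexed with cell viability to flag cytotoxicity. Reporter luminescence after 16 h compound exposure was analysed relative to DMSO.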

[4] = TOX21_PR_LUC_Followup_Antagonist_viability: Viability Assessment in the Tox21 HEK293 Progesterone Receptor (PR) Antagonism Luciferase Follow-Up Assay (AID 2283940; active = hit-call score of the fitted dose curve at least 0.9, where 1 is the maximum)
Procedure, shortened: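 HEK293-PR-A-luc cells kept in charcoal-stripped FBS medium were plated 5 h before compound addition, then exposed 16 h at 37C; viability read as cellular ATP by luciferase luminescence, loss of signal indicating cytotoxicity.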

[5] = molecular target: Thyroid hormone receptor alpha (Rattus norvegicus) + Thyroid hormone receptor beta (Rattus norvegicus) (UniProt P18113+P63059); test: TOX21_TR_LUC_GH3_Agonist_Followup: Tox21 GH3 Thyroid Hormone Receptor Agonism Luciferase Follow-Up Assay (AID 2283939; active = hit-call score of the fitted dose curve at least 0.9, where 1 is the maximum)
Procedure, shortened: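 Rat GH3 cells (1,500/well) in serum-free assay medium, treated with 15-point series, 92 uM to 5 nM final, for 24 h at 37C. Luciferase via ONE-Glo luminescence; gain of signal fitted against DMSO, T3 positive control.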

[6] = CEETOX_H295R_11DCORT_noMTC: CeeTox H295R High-throughput Steroidogenesis Assay for 11-Deoxycortisol (11DCORT), maximum tolerated concentration (MTC) filtered results only (AID 2283911); details: actives raise or lower the signal
Procedure, shortened: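 Readout is 11-deoxycortisol in culture medium by reverse-phase HPLC with MS/MS, after 48 h chemical treatment of forskolin-primed H295R cells. Values are relative to DMSO and unfiltered for cytotoxicity.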

[7] = CEETOX_H295R_OHPREG_noMTC: CeeTox H295R High-throughput Steroidogenesis Assay for OH-Pregnenolone (OHPREG), maximum tolerated concentration (MTC) filtered results only (AID 2283912); details: actives raise or lower the signal
Procedure, shortened: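 H295R cells prestimulated 48 h with 10 uM forskolin, then exposed 48 h to compound (0.1% DMSO). 17alpha-hydroxypregnenolone in medium measured by MTBE extraction and HPLC-MS/MS; bidirectional fit vs DMSO, concentrations not MTT/MTC-filtered.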

[8] = CEETOX_H295R_OHPROG_noMTC: CeeTox H295R High-throughput Steroidogenesis Assay for OH-Progesterone (OHPROG), maximum tolerated concentration (MTC) filtered results only (AID 2283914); details: actives raise or lower the signal
Procedure, shortened: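 H295R cells prestimulated 48 h with 10 uM forskolin, then exposed 48 h to chemical (0.1% DMSO final). 17alpha-hydroxyprogesterone in medium quantified by HPLC-MS/MS after MTBE extraction; bidirectional fitting versus DMSO, concentrations not MTC-filtered.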

[9] = CEETOX_H295R_ANDR_noMTC: CeeTox H295R High-throughput Steroidogenesis Assay for Androstenedione (ANDR), maximum tolerated concentration (MTC) filtered results only (AID 2283915); details: actives raise or lower the signal
Procedure, shortened: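 H295R cells, passage 10 or below, prestimulated 48 h with 10 uM forskolin, then exposed 48 h to chemical in 0.1% DMSO. Medium androstenedione extracted with MTBE, quantified by HPLC-MS/MS; concentrations not MTC-filtered; bidirectional fit versus DMSO.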

[10] = CEETOX_H295R_CORTISOL_noMTC: CeeTox H295R High-throughput Steroidogenesis Assay for Cortisol, maximum tolerated concentration (MTC) filtered results only (AID 2283916); details: actives raise or lower the signal
Procedure, shortened: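 H295R human adrenal cells prestimulated 48 h with 10 uM forskolin, then exposed 48 h to chemical in 0.1% DMSO; cortisol in medium quantified by HPLC-MS/MS; bidirectional fit vs DMSO baseline, concentrations not MTT-filtered for MTC.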

[11] = CEETOX_H295R_CORTIC_noMTC: CeeTox H295R High-throughput Steroidogenesis Assay for Corticosterone (CORTIC), maximum tolerated concentration (MTC) filtered results only (AID 2283917); details: actives raise or lower the signal
Procedure, shortened: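 H295R adrenal cells pre-stimulated 48 h with 10 uM forskolin, then exposed 48 h to chemical in 0.1% DMSO; corticosterone in medium quantified by HPLC-MS/MS, fitted bidirectionally versus DMSO without MTT-based concentration filtering.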

[12] = CEETOX_H295R_DOC_noMTC: CeeTox H295R High-throughput Steroidogenesis Assay for DOC, maximum tolerated concentration (MTC) filtered results only (AID 2283918); details: actives raise or lower the signal
Procedure, shortened: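 H295R cells prestimulated 48 h with 10 uM forskolin, then exposed 48 h to chemical in 0.1% DMSO. 11-Deoxycorticosterone in medium measured by MTBE extraction and HPLC-MS/MS; bidirectional fit vs DMSO, no MTC filter.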

[13] = CEETOX_H295R_PROG_noMTC: CeeTox H295R High-throughput Steroidogenesis Assay for Progesterone (PROG), maximum tolerated concentration (MTC) filtered results only (AID 2283920); details: actives raise or lower the signal
Procedure, shortened: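 H295R cells, prestimulated 48 h with 10 uM forskolin, exposed 48 h to chemical in 0.1% DMSO. Medium progesterone quantified by MTBE extraction and HPLC-MS/MS; bidirectional fit versus DMSO, concentrations not MTT-filtered.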

[14] = CEETOX_H295R_TESTO_noMTC: CeeTox H295R High-throughput Steroidogenesis Assay for Testosterone (TESTO), maximum tolerated concentration (MTC) filtered results only (AID 2283924); details: actives raise or lower the signal
Procedure, shortened: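 H295R cells prestimulated 48 h with 10 uM forskolin, then exposed 48 h to chemicals in 0.1% DMSO final. Testosterone in medium quantified by MTBE extraction and HPLC-MS/MS; bidirectional fit versus DMSO, concentrations […] filtered by MTT-based maximum tolerated concentration.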

Sequence of PGR (gene 5241) (P06401 whole entry, looked up): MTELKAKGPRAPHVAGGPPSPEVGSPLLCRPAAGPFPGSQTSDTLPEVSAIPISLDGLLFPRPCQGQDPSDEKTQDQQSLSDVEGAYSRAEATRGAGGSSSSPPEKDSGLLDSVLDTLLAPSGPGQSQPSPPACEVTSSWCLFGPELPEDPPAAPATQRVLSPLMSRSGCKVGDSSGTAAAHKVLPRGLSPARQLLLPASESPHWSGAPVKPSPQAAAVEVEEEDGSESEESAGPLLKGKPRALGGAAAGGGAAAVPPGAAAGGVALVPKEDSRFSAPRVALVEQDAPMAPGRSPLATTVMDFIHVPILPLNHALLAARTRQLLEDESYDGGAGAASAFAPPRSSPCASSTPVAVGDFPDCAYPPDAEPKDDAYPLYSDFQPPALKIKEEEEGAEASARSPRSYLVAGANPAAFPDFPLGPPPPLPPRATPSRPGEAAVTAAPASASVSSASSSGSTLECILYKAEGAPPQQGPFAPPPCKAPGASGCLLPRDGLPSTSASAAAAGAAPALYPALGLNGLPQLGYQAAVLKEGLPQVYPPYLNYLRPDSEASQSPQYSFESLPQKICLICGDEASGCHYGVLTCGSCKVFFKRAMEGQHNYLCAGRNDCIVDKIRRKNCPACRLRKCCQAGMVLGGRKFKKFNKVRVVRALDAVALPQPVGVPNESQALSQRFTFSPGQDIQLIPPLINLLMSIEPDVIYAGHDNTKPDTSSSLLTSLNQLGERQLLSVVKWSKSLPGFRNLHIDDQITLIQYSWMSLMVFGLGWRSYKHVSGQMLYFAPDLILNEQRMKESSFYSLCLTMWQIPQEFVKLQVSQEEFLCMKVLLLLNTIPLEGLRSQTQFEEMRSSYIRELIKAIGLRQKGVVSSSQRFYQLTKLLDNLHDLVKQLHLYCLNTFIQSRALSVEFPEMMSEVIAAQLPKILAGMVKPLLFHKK
Sequence of Thyroid hormone receptor alpha (Rattus norvegicus) + Thyroid hormone receptor beta (Rattus norvegicus) (P63059 whole entry, looked up): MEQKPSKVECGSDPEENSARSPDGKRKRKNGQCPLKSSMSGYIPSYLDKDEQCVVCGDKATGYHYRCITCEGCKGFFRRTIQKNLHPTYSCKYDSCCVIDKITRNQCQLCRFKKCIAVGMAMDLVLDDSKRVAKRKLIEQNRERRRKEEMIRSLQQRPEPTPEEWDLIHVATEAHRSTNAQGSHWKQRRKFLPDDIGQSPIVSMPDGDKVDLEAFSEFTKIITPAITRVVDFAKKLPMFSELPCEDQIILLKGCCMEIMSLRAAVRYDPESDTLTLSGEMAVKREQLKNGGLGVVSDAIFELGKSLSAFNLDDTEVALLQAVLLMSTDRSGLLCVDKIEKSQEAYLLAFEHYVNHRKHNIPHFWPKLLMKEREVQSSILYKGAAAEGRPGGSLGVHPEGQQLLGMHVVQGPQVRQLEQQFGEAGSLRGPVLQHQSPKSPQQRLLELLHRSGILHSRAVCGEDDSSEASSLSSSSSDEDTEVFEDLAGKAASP
Sequence of Thyroid hormone receptor alpha (Rattus norvegicus) + Thyroid hormone receptor beta (Rattus norvegicus) (P18113 whole entry, looked up): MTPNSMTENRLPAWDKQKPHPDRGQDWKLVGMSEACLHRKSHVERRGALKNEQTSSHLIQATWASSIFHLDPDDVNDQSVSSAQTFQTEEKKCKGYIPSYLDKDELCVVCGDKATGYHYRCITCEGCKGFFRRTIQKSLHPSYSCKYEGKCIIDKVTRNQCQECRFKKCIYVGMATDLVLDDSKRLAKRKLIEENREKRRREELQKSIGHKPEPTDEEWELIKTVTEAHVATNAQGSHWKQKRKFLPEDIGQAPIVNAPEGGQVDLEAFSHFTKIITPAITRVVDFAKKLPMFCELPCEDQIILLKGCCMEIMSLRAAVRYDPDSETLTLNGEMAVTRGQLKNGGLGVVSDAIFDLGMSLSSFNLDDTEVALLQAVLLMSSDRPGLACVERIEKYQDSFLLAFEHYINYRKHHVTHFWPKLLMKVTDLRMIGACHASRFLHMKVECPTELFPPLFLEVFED

SMILES: CCOP(=S)(OCC)Oc1ccc(Cl)cc1Cl
- AC50 (PGR (gene 5241) [1]): 33.2 µM (active)
- outcome [2]: inactive
- outcome (PGR (gene 5241) [3]): inactive
- outcome [4]: inactive

SMILES: O=C(Cl)OCCOCCOC(=O)Cl
- outcome [5]: inactive

SMILES: c1cc[c]([Sb]([c]2ccccc2)[c]2ccccc2)cc1
- outcome [6]: inactive
- AC50 [7]: 50 µM (active)
- AC50 [8]: 1.53 µM (active)
- AC50 [9]: 27.8 µM (active)
- AC50 [10]: 11.3 µM (active)
- AC50 [11]: 8.85 µM (active)
- outcome [12]: inactive
- AC50 [13]: 10.8 µM (active)
- outcome [14]: inactive

Source: PubChem BioAssay (EPA / NIEHS)
